From PubChem
FMDV antiviral: foot and mouth disease virus antiviral activity; FMDV antiviral cell-based qHTS; Potency, µM (series often up to 57.9 µM), for inactives: at the top dose activity change, negative = inhibition, usual class: inhibitors; actives 1.2% (n = 410,000); calls by dose curve; tested in HEK293T cells; note: read-out not given here; potency is the fitted concentration of half-maximal effect; nearly all actives have a fitted effect of over 45% in size
Vaccinia mCherry: vaccinia inhibition (mCherry reporter); Vaccinia virus mCherry reporter infection, fluorescence; Potency, µM (titrated, usually from 36.5 µM), inactives show at the highest dose activity change, negative = inhibition, hits mostly inhibitors; actives 0.63% (n = 310,000); calls by dose curve; tested in A549 cells; note: potency is the fitted concentration of half-maximal effect; nearly all actives have a fitted effect of over 35% in size
HCMV inh: inhibitors of human cytomegalovirus | AID 1259415 | actives 4.5% (n = 410,000) | activity change, negative = inhibition, % at 57.5 µM | HFF cells, HCMV-luciferase reporter, 72 h; hits give low values; in the data active = activity change below about -60%; inconclusive = no clear call, values can overlap the other calls; inactive = above about -39%
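Human foreskin fibroblasts infected with luciferase-reporter HCMV at MOI 1 PFU/cell, compounds at two doses. Luciferase measured 72 h post infection; normalized to buffer-only basal and Salinomycin (10uM) controls.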
HCV inh: HCV inhibition. Huh7.5.1 HCVcc-Cre infection, luciferase reporter, 44 h. Potency, µM (series often up to 41.8 µM), inactives show at the highest dose activity change, negative = inhibition, usual class: inhibitors. actives 3.4% (n = 340,000). AID 651820; active = well fitted inhibition curve with a large enough effect; inconclusive = small, poorly fitted or top-dose-only effect, or another doubt; inactive = no such curve, though single readings can be large or run the other way; note: potency is the fitted concentration of half-maximal effect
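A cell-based infection assay in which seeded cells (1,000 per well) receive test compound after 4 h, are inoculated with HCVcc-Cre at approximately 0.5 moi, and are incubated 44 h before luminescence detection.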
VACV Venus inh: inhibitors of vaccinia virus (Venus reporter); Vaccinia virus Venus reporter expression, fluorescence; Potency, µM (series often up to 36.5 µM), inactives show top-dose activity change, negative = inhibition, usual class: inhibitors; actives 0.46% (n = 330,000); AID 720580; calls by dose curve; tested in A549 cells; note: potency is the fitted concentration of half-maximal effect; nearly all actives have a fitted effect of over 30% in size
* marks the source's active call; other numbers are inactive results; i = inactive; ? = inconclusive; nt = not tested or not shown; + = active, no number; [ ] = remark or other dose. Most compounds without a hit are left out; they make up all but 7.3% or so of the library. % is set by controls: 0 for no effect and ±100 for the full control effect.

SMILES	FMDV antiviral	Vaccinia mCherry	HCMV inh	HCV inh	VACV Venus inh
COc1ccc(C)cc1NC(=O)Cc1csc(NC(=O)Nc2ccccc2OC)n1	?	-6%	?	nt	-24%
Cc1ccc2c(c1)COc1c3ccc(C(=O)O)cc3nn1-2	10µM*	-4%	0	18%	-11%
O=C(Nc1ccncc1)c1ccc(Cl)c(S(=O)(=O)N2CCCCC2)c1	?	-4%	nt	10µM*	-20%
N#C/C(=C\C=C\c1ccccc1[N+](=O)[O-])c1nc(-c2ccc3c(c2)OCO3)cs1	nt	-10%	4	11µM*	4%
Nc1ccc(-c2nnn(Cc3ccccc3F)n2)cc1	76%	-12%	2	-14%	-3%
COc1ccc(/C=N\NC(=O)c2ccc(-c3ccccc3)cc2)c(OC)c1OC	-10%	-15%	51	?	-22%
CC(C)C(=O)N1CCCC1(C)C(=O)Nc1ccc(F)cc1 (centres undefined)	-16%	i	-9	nt	0%
O=C(CN1CCN(c2ccccc2)CC1)Nc1ccccc1Sc1ccccc1	-1%	-6%	-29	?	-16%
O=c1cc(-c2ccc(O)c(O)c2)oc2ccccc12	50%	i	nt	nt	-5%
Cc1nc2ncnn2c(N2CCN(c3cccc(C(F)(F)F)c3)CC2)c1C	?	nt	-101*	0.89µM*	nt
CCN1CCN(CCNC(=O)c2ccc(/C=C3\Sc4ccccc4N(Cc4ccccc4F)C3=O)cc2)CC1	-24%	nt	?	11µM*	nt
COc1ccc(OC)c(C(=O)NC2CC(C)(C)Cc3c2cnn3-c2ccccc2)c1 (centres undefined)	?	nt	-77*	13µM*	nt
CN(C)c1ccc(NC(=S)c2ccccn2)cc1	2.8µM*	-24%	-91*	11%	-18%
C#CCOCCOCCOCCNc1nc(N2CCN(C(=O)CCCCCCCCCCNC(=O)[C@H]([C@@H](C)CC)n3cc(CCCCCN)nn3)CC2)nc(N2CCN(C(=O)CCCCCCCCCCNC(=O)[C@H](CO)n3cc(CCCCCN)nn3)CC2)n1	-2%	?	nt	?	10µM*
Cc1ccc(C(=O)C2=C(O)C(=O)N(Cc3cccnc3)C2c2ccc(Cl)cc2)o1 (centres undefined)	16µM*	-23%	-26	19%	-19%
Cc1cccc(NC(c2ccc(O)cc2)c2ccc3ccc(C)nc3c2O)n1 (centres undefined)	-13%	nt	-36	?	nt
CCOC(=O)c1nnc(-c2ccccc2)nc1Oc1ccc(Cl)cc1	16µM*	nt	38	-5%	2%
CCOc1cc(S(=O)(=O)N(CC)CC)ccc1F	18%	nt	23	4%	nt
CCCCn1nc(C(=O)NC2CCCCCC2)c2ccccc2c1=O	3%	i	-25	-20%	1%
O=C(CSCc1ccc(F)cc1)N1CCN(c2ccc(F)cc2)CC1	?	nt	-1	-18%	nt
O=C(Nc1cccc([N+](=O)[O-])c1)Nc1ccc2c(c1)CCC2	-27%	-28%	-103*	?	-27%
CC(C)Cc1nn2c(=O)cc(COC(=O)c3ccccc3NC(=O)c3ccccc3)nc2s1	15%	-14%	-11	nt	-8%
CSc1nc(NCCOCCO)c2sc3nc(-c4ccco4)c4c(c3c2n1)CCC4	40µM*	nt	-1	?	?
C/C1=C\CC(C)(C)/C=C/C(=O)[C@@H](C)CCC[C@H](C)CC(=O)C1	nt	nt	-1	nt	nt
COC(=O)c1c(-c2ccc(SC)cc2)sc2ccc(OC)cc12	-20%	i	197	45%[8.37 µM]	-23%
SMILES	FMDV antiviral	Vaccinia mCherry	HCMV inh	HCV inh	VACV Venus inh
CCCC1=Nc2cc(C(=O)NCCCN3CCN(C)CC3)ccc2Sc2ccccc21	-2%	nt	0	?	nt
CCOC(=O)c1ccc(Nc2ncnc3ccc(C)cc23)cc1	-18%	nt	-11	-14%	-12%
Cc1nc2cccnc2n1-c1cccc(C(=O)NCc2cccc(Cl)c2)c1	?	-24%	+	nt	?
COc1cccc(NC(=O)/C(C#N)=C/c2c(C)n(Cc3ccccc3)c3ccccc23)c1	?	-20%	-27	nt	7%
CC(C)NC(=O)N1CC2(CCN(C(=O)c3ccncc3)CC2)C1	-17%	nt	nt	nt	nt
Cc1ccccc1NC(=O)Cc1nc(COC(=O)c2ccc(NC(N)=O)cc2)cs1	-4%	-19%	0	?	-7%
CC(C)CCn1c(COc2ccccc2)n[nH]c1=S	1%	i	-62*	29%	7%
